# Assay outcomes as filed in PubChem.
# Rows were chosen to be rich in hits. Some 2.4% of all compounds tested hit in one or more screens of this group.
# ANO1 activ: activates or potentiates the mouse TMEM16A chloride channel; HEK293 TMEM16A/YFP-H148Q/I152L, iodide quench fluorescence; active compounds read low; B-score at 10 µM; 340,000 compounds, 0.3% hits;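 active = fluorescence-ratio B-score plate-corrected deviation score at least 3 library SD below zero, with starting fluorescence score within 5 deviations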;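 note: channel opened by trigger with iodide after compound preincubation; score built on the fluorescence ratio of max minus min over baseline; more negative score means more quench and so TMEM16A activation or potentiation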
# HTR2A ag: mouse HTR2A agonism via beta-arrestin recruitment; P35363; CHO-K1 mHTR2A beta-arrestin complementation, luminescence; percent of 30 µM serotonin response; activation, % at 7.6 µM; 360,000 compounds, 0.66% hits; AID 624169;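 active = activation above a run cutoff, the mean activation of all tested compounds plus 3 SD, cut at about 14% in these data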;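 note: 0% = plate median of compound wells and 100% = 30 µM serotonin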
# TLR4 MyD88 comp: inhibitors of human TLR4-MyD88 binding; O00206+Q99836; HeLa CL3-4 TLR4/MyD88 BLA complementation, FRET ratio; inhibition, % at 8.4 µM; 200,000 compounds, 0.18% hits; AID 861; in the data active = inhibition above about 25%;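 note: 0% = vehicle and 100% = reference inhibitor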
# TLR9-MyD88 inh: TLR9-MyD88 interaction inhibition. Q9NR96+Q99836. inhibition, % at 4.98 µM. AID 504734. CHO BLA complementation TLR9-MyD88, CCF4 FRET ratio. 340,000 compounds, 0.21% hits;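 active = inhibition above the mean over all tested compounds plus 3 SD, cut at about 21% in these data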;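 note: 0% = DMSO only wells and 100% = clavulanate BLA inhibitor control wells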
# TMEM16A inh: inhibitors of mouse TMEM16A calcium-activated chloride channel | Q8BHY3 | HEK293 TMEM16A/YFP iodide influx fluorescence, ionomycin | normalized B-score (activity score, 25-100; higher = stronger inhibition) at 10 µM | 310,000 compounds, 1.2% hits | AID 588511;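 active = ratio plate-corrected score three or more library SD toward inhibition, starting fluorescence score within five deviations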;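 note: score derived from kinetic fluorescence span divided by baseline fluorescence per well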
# NOD2-RIPK2 inh: blocks binding of human NOD2 to RIPK2; 360,000 compounds, 0.38% hits; O43353; AID 624267; inhibition, % at 4.98 µM; CHO BLA complementation NOD2-RIPK2, CCF4 ratio; in the data active = inhibition above about 21%;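 note: 0% = vehicle only and 100% = reference blocker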
# TMEM16A reconf: TMEM16A (mouse) chloride channel inhibition, re-confirmation; HEK293 TMEM16A/YFP-H148Q, iodide quench fluorescence; ionomycin added to raise cell calcium; 2,300 compounds, 39% hits; shares compounds with TMEM16A inh; inhibition, % at 10 µM;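 active = mean duplicate percent inhibition, scaled so buffer wells are 0 and the reference blocker 100, over three buffer SD above buffer mean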
# TMEM16A Ca cntr: counter-screen for TMEM16A inhibitors: effect on calcium mobilization | shares compounds with TMEM16A inh | TMEM16A/YFP HEK293, Fluo4 calcium mobilization | calcium response (% of ionomycin), % at 10 µM | 2,300 compounds, 2% hits;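 active = duplicate-averaged calcium signal over 20% of the ionomycin maximum, relative to buffer baseline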;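 note: each well's signal is peak minus trough fluorescence divided by its pre-addition baseline; 0% = buffer wells and 100% = ionomycin wells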
# YFP-HEK293 quench: parental YFP-HEK293 iodide quench counter-screen activity. shares compounds with TMEM16A inh. ionomycin. YFP ratio F(max-min)/F0 at 10 µM. 2,300 tested, under 10 active. AID 652233;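 active = yellow fluorescent protein signal ratio exceeding the buffer control mean by over 5 SD of those controls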;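 note: ratio is mean of duplicate wells from kinetic YFP trace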
# ClC-1 rat inh: blocks the rat ClC-1 voltage-dependent chloride channel | 2,300 tested, under 10 active | shares compounds with TMEM16A inh | CHO ClC-1-YFP, iodide influx fluorescence quench; iodide control reads 0, buffer control 100 | ratio percent, % at 10 µM;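 active = duplicate-mean ratio percent above the mean of iodide-only control wells, which defines zero, plus 5 of their SD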;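 note: higher percent means stronger block of ClC-1 iodide influx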
# An asterisk follows results filed as active; i = inactive; . = no result shown.
SMILES,ANO1 activ,HTR2A ag,TLR4 MyD88 comp,TLR9-MyD88 inh,TMEM16A inh,NOD2-RIPK2 inh,TMEM16A reconf,TMEM16A Ca cntr,YFP-HEK293 quench,ClC-1 rat inh
Cc1ccccc1OCC(=O)Nc1cc(Cl)ccc1Oc1ccccc1,i,1.9,-2.1,-24.9,i,0.6,.,.,.,.
CC1CC(c2ccccc2)n2nc(N3C(=O)c4ccccc4C3=O)nc2N1 (configuration not stated),i,0.0,-12.6,-7.9,25*,-3.3,i,i,-1.16,-13.5
O=C(Nc1ccc2c(c1)C(=O)N(CC1CCCO1)C2=O)c1ccc(Cl)c(Cl)c1 (configuration not stated),i,3.7,6.1,-5.9,100*,-5.2,51.5%*,i,-0.889,-26.0
CC(C)OC(=O)CSc1nc2ccccc2s1,i,3.6,-5.5,2.5,i,-7.4,.,.,.,.
Cc1c(N=Cc2cccnc2)c(=O)n(-c2ccccc2)n1C,i,1.5,0.5,5.5,i,0.7,.,.,.,.
CCC(C(=O)NCc1ccco1)N(C(=O)CNS(=O)(=O)c1ccccc1)c1ccc(OC)cc1 (configuration not stated),i,6.6,5.3,7.6,25*,2.7,i,i,-0.907,0.0
CCOC(=O)c1c(C)[nH]c(C(=O)N/N=C/c2cc([N+](=O)[O-])ccc2O)c1C,i,-0.9,.,-0.7,25*,-4.5,20.5%*,i,-1.13,-7.5
CCOC(=O)CNC(=O)C(NC(=O)C1CCC(C)CC1)C(C)CC (configuration not stated),i,-1.6,-5.7,7.6,25*,-7.6,i,i,-1.09,-2.0
CCN(C(=O)COC(=O)c1cc(C)oc1C)c1c(N)n(Cc2ccccc2)c(=O)[nH]c1=O,i,5.5,.,14.5,.,3.8,.,.,.,.
CCOC(=O)c1ccccc1NC1c2ccccc2C(=O)N1c1cc(C)ccn1 (configuration not stated),i,-4.8,2.1,-4.8,100*,-1.3,i,i,-0.978,-0.5
CCOC(=O)N1CCC(N2Cc3cccc(C(=O)NCC4CCN(CC(C)C)C4)c3C2=O)CC1 (configuration not stated),i,1.1,-7.0,7.9,100*,-5.1,i,i,-1.29,-6.0
O=C(c1ccc2ccccc2c1)C1CCCN(S(=O)(=O)c2cccnc2)C1 (configuration not stated),i,5.4,-9.0,5.8,100*,7.5,18.5%*,i,-0.889,-15.5
Cc1ccccc1C(=O)Oc1cccc(Nc2ncnc3ccccc23)c1,i,-1.9,-2.5,-6.5,25*,-1.3,29.5%*,i,-0.923,-13.5
c1ccc(C(Cc2nc(-c3ccncc3)no2)c2ccccc2)cc1,i,2.0,6.2,-4.2,100*,-5.4,24.0%*,i,-0.993,-19.5
CCCCCOC(=O)CSc1n[nH]c(=O)[nH]c1=O,i,0.7,4.3,3.0,i,5.3,.,.,.,.
COc1cccc(C(=O)Nc2ccc(C(=O)c3ccccc3)cc2)c1,i,-6.1,.,-0.9,100*,-2.6,26.0%*,i,-1.08,-18.5
COc1ccc(C(=O)Nc2sc3c(c2C(=O)NCc2ccco2)CCCC3)cc1OC,i,0.3,-9.6,-3.1,25*,-12.2,i,i,-1.19,-5.5
CCCCC(=O)Nc1nnc(S(=O)(=O)N(CC)c2ccccc2)s1,i,3.6,.,-9.0,i,2.8,.,.,.,.
Cc1ccc(C(C)C)cc1OCC(=O)Nc1ccc(N2CCCCC2)cc1,i,-2.4,.,-0.1,25*,4.4,i,i,-0.688,-0.5
CN1C(=O)/C(=C/c2ccc(OC(=O)c3ccco3)cc2)SC1=S,i,1.1,.,16.5,i,-6.8,i,i,-1.2,-21.5
CCOC(=O)C1=C(CSc2nc(CC)c(C)cc2C#N)OC(N)=C(C#N)C1c1ccccc1 (configuration not stated),i,-4.4,-6.4,-2.9,i,0.4,.,.,.,.
CC(C)CC1CC(=O)OC1(C)C(=O)CSc1nc2ccccc2s1 (configuration not stated),i,-1.0,-4.0,-2.4,100*,-0.8,i,i,-1.19,-6.0
Cc1cccc(OCC(=O)NNS(=O)(=O)c2ccccc2F)c1,i,2.0,.,-3.3,i,3.3,.,.,.,.
CCCSc1cc(NCCOC(=O)CCC)c([N+](=O)[O-])c2nonc12,i,0.7,7.0,-3.9,i,-5.0,.,.,.,.
CCN(CC)S(=O)(=O)c1ccc2oc(SCC3CN=C(c4ccc(OC)cc4)S3)nc2c1 (configuration not stated),i,0.6,0.3,-7.4,100*,-11.9,16.5%*,i,-0.931,-4.5
SMILES,ANO1 activ,HTR2A ag,TLR4 MyD88 comp,TLR9-MyD88 inh,TMEM16A inh,NOD2-RIPK2 inh,TMEM16A reconf,TMEM16A Ca cntr,YFP-HEK293 quench,ClC-1 rat inh
CC(=O)c1ccc(NC(=S)NC(C)CCc2ccccc2)cc1 (configuration not stated),i,-0.8,-7.5,-4.0,25*,8.6,i,i,-1.08,-1.0
O=C(c1cccs1)N1C(=O)c2cccc3cccc1c23,i,1.1,-8.0,3.1,i,3.5,.,.,.,.
COc1ccc(CCNS(=O)(=O)c2cccc(S(=O)(=O)N3CCCC3)c2)cc1OC,i,-3.1,4.1,-14.8,.,-5.6,.,.,.,.
C[C@H](CO)N1C[C@H](C)[C@@H](CN(C)S(C)(=O)=O)Oc2ccc(NC(=O)c3ccncc3)cc2C1=O,i,8.4,.,5.0,.,-9.6,.,.,.,.
CCOc1cc2[nH]c(=S)n(Cc3ccc(C(=O)NCCN(CC)CC)cc3)c(=O)c2cc1OCC,i,-4.5,.,11.5,i,-2.5,.,.,.,.
Cc1cc(C(=O)OCC(=O)NC2CCCC2)c2ccccc2n1,i,-1.5,.,1.9,.,-6.9,.,.,.,.
C=CCn1c(C)cc(-c2csc(NC)n2)c1C,i,3.9,-5.8,1.3,.,-1.3,.,.,.,.
Cc1ccccc1OCc1nnc(SC(C)C(=O)O)n1Cc1ccccc1 (configuration not stated),i,7.9,3.8,-8.0,i,-1.8,.,.,.,.
S=C(NCCSCc1ccc(Cl)cc1Cl)Nc1ccccc1,i,-5.6,-5.2,2.6,100*,-10.6,23.0%*,i,-0.957,-19.0
